Screens: PubChem, Broad Institute
The list is not random: actives were taken first. Their share in the collection is about 6.7%.
Pf Dd2 inh = blocks growth of Plasmodium falciparum Dd2 parasites; AID 1159554; activity change, % at 10 µM; P. falciparum Dd2 growth, SYBR Green, 72 h; hits give low values; 94,000 tested, 2.3% active; in the data active means activity change below about -80%; inconclusive means no clear call, values can overlap the other calls
C diff HTS = C. difficile growth inhibition; Clostridium difficile clinical isolate growth, OD600, 24 h; hits give low values; growth activity, negative = inhibition, % at 16 µg/mL (by protocol); 86,000 tested, 0.25% active; AID 1259249;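 active means mean growth activity at or below -80% and every replicate also at or below -80%; inconclusive means mean at or below -80% but some replicate above -80%; inactive means mean growth activity above -80%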
T cruzi growth-1 = blocks T. cruzi growth in NIH3T3 culture; T. cruzi beta-gal in NIH3T3, GalScreen luminescence, 90 h; inhibition, % at 8.34 µM; 77,000 tested, 5.9% active;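 active means mean inhibition above about 93%, with at least 55% of replicates each passing it, limit read from the data, passing the limit was not always enough; inconclusive means only one of those two conditions holds; inactive means neither condition holds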
T cruzi growth-2 = inhibitors of T. cruzi proliferation. 5,600 tested, 72% active. T. cruzi beta-gal in NIH3T3, GalScreen luminescence, 90 h. shares compounds with T cruzi growth-1. inhibition, % at 8.35 µM;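 active means mean replicate inhibition above about 95% and at least 55% of replicates individually reaching it, limit read from the data; inconclusive means only one of the two criteria is met; inactive means neither criterion is met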
T cruzi growth-3 = inhibitors of T. cruzi proliferation; shares compounds with T cruzi growth-1; T. cruzi beta-gal in NIH3T3, GalScreen luminescence, 90 h; inhibition, % at 2.09 µM; 5,600 tested, 21% active;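 active means mean inhibition above about 95%, with at least 55% of replicates also reaching it, limit read from the data; inconclusive means meets just one of the two conditions; inactive means meets neither condition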
NIH3T3 tox = cytotoxicity in mouse NIH/3T3 fibroblasts. shares compounds with T cruzi growth-1. NIH/3T3 viability, CellTiter-Glo ATP luminescence, 90 h. cytotoxicity (signal decrease), % at 8.35 µM. 5,600 tested, 14% active. AID 651742;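 active means mean signal decrease across replicates above about 35% based on untreated-well scatter, with enough replicates individually passing, limit read from the data; inconclusive means no rule stated though some were filed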
NIH3T3 tox 2 = kills mouse NIH/3T3 fibroblasts; 5,600 tested, 56% active; inhibition, % at 24.9 µM; shares compounds with T cruzi growth-1; NIH/3T3 viability, CellTiter-Glo ATP luminescence, 90 h;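 active means mean loss of cell viability signal at or above a set limit, and enough replicates individually reaching it; inconclusive means meets only the mean limit or only the replicate share; inactive means meets neither condition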
A number is an active result; i = inactive; ? = inconclusive; nt = not tested or not shown; ! = repeats disagree.

SMILES	Pf Dd2 inh	C diff HTS	T cruzi growth-1	T cruzi growth-2	T cruzi growth-3	NIH3T3 tox	NIH3T3 tox 2
C[C@@H]1CN([C@@H](C)CO)S(=O)(=O)c2ccc(C#CCN(C)C)cc2O[C@H]1CN(C)C	i	i	i	nt	nt	nt	nt
N#Cc1cccc(-c2ccc(C3[C@H]4CNC[C@@H]3N4C(=O)Nc3cccc(F)c3)cc2)c1 (stereo partly specified)	i	i	nt	nt	nt	nt	nt
C[C@@H]1CN([C@@H](C)CO)C(=O)Cc2cc(N(C)C)ccc2O[C@@H]1CN(C)C(=O)Nc1ccc(C(F)(F)F)cc1	i	i	i	nt	nt	nt	nt
CO[C@H]1CN(C)C(=O)c2ccc(NS(=O)(=O)CC(F)(F)F)cc2OC[C@@H](C)N(C(=O)NC(C)C)C[C@H]1C	nt	nt	i	nt	nt	nt	nt
COc1cccc(C#Cc2ccc3c(c2)O[C@H](CN(C)S(=O)(=O)c2ccccc2F)[C@@H](C)CN([C@H](C)CO)S3(=O)=O)c1	i	i	127	109	115	i	42
O=C(Cc1ccccn1)N1CC2(C1)[C@H](c1ccccc1)[C@H](CO)N2C(=O)c1ccncc1	i	i	nt	nt	nt	nt	nt
CCC(=O)N1CC2(C1)CN(C(=O)Nc1ccccc1F)[C@H](CO)c1c2c2ccc(OC)cc2n1C	i	i	nt	nt	nt	nt	nt
C[C@@H]1CN([C@H](C)CO)C(=O)c2cc(NC(=O)Nc3ccc(C(F)(F)F)cc3)ccc2O[C@@H]1CN(C)S(=O)(=O)c1ccc(F)cc1	i	i	i	nt	nt	nt	nt
C[C@H](CO)N1C[C@H](C)[C@H](CN(C)Cc2ccc(C(F)(F)F)cc2)Oc2ccc(NS(=O)(=O)c3ccccc3)cc2C1=O	i	i	104	i	i	i	i
O=C(C[C@@H]1C=C[C@H](NC(=O)CN2CCOCC2)[C@H](CO)O1)NCc1cccc(F)c1	i	nt	i	nt	nt	nt	nt
C[C@H](CO)N1C[C@H](C)[C@@H](CN(C)C(=O)Nc2ccc3c(c2)OCO3)Oc2ccc(NC(=O)Cc3cn(C)c4ccccc34)cc2C1=O	i	i	nt	nt	nt	nt	nt
CC(C)C#Cc1ccc([C@@H]2[C@@H](CO)N3CCCCN(C(=O)Nc4ccccc4)C[C@H]23)cc1	i	i	99.4	99.6	i	38.6	104.7
CCNC(=O)C[C@H]1CC[C@@H]2[C@@H](COc3ccc(NC(=O)c4ccccc4)cc3C(=O)N2C)O1	i	i	i	nt	nt	nt	nt
Cc1ccc(S(=O)(=O)N2CC[C@@H]3[C@H]2c2cc(C4=CCCCC4)ccc2N(C)[C@H]3CO)cc1	i	i	i	nt	nt	nt	nt
CCC(=O)N1CC2(CN(C(=O)Nc3ccccc3F)C2)c2c([nH]c3cc(OC)ccc23)[C@@H]1CO	i	i	nt	nt	nt	nt	nt
CCCNC(=O)N1CC2(CCN(C(=O)C3CC3)CC2)c2c([nH]c3cc(OC)ccc23)[C@@H]1CO	i	i	nt	nt	nt	nt	nt
C[C@@H]1CN([C@H](C)CO)C(=O)c2cc(C#CC3CCCC3)cnc2O[C@H]1CN(C)C(=O)Cc1ccccn1	i	i	i	nt	nt	nt	nt
Cc1ccc(S(=O)(=O)Nc2ccc3c(c2)C(=O)N([C@@H](C)CO)C[C@@H](C)[C@H](CN(C)C(=O)Nc2ccc(F)cc2)OCCCC[C@@H](C)O3)cc1	i	nt	?	101	i	i	i
CC(C)C#Cc1cnc2c(c1)C(=O)N([C@@H](C)CO)C[C@H](C)[C@@H](CN(C)Cc1cncnc1)O2	i	i	97.4	98.6	i	i	i
CN1c2ccc(C#Cc3cccnc3)cc2[C@H]2[C@H](CCN2S(=O)(=O)c2ccc(F)cc2)[C@@H]1CO	i	i	103	98	i	i	31
C[C@@H]1CCCCO[C@@H](CN(C)CC2CCCCC2)[C@@H](C)CN([C@H](C)CO)C(=O)c2cc(NS(=O)(=O)c3cn(C)cn3)ccc2O1	i	i	i	nt	nt	nt	nt
C[C@@H]1CCCCO[C@@H](CN(C)Cc2ccc(Cl)c(Cl)c2)[C@@H](C)CN([C@@H](C)CO)C(=O)c2cc(NC(=O)Nc3ccc(F)cc3)ccc2O1	i	nt	109	?	109	i	i
Cc1ccc(S(=O)(=O)Nc2ccc3c(c2)C(=O)N([C@H](C)CO)C[C@@H](C)[C@H](CN(C)C(=O)c2ccccc2)OCCCC[C@@H](C)O3)cc1	i	i	i	nt	nt	nt	nt
CS(=O)(=O)N1C[C@H](O)COC[C@@H]2O[C@H](CC(=O)NCc3ccc(-c4ccccc4)cc3)CC[C@H]21	i	i	i	nt	nt	nt	nt
